Here are results for eleven molecules from the supplement of paper PMC9135407.

Counter-ions that a name gives are not always drawn. Values without a mark were called inactive.

The subject of the assay is primary human hepatic stellate cells (donor 1). Description: COL1A1 mRNA fold change vs DMSO (normalised to PSMB2); higher = more COL1A1 expression, active = hit call of the paper. The settings on record: 48 h. The protocol: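 Secondary qRT-PCR screen in primary human HSCs (donor 1), 384-well plates, with compounds dispensed in quadruplicate and incubated for 48 h. Cells-to-CT lysates were used for multiplexed TaqMan qPCR of ACTA2 or COL1A1 with PSMB2 as reference. Fold changes versus DMSO come from a linear model (Ct_gene ~ Ct_PSMB2 + plate + chemical). A hit is defined as COL1A1 and ACTA2 FC <0.5 (FDR <0.05) with PSMB2 between 0.2 and 2.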
Turning to `Cc1[nH]c(/C=C2\C(=O)Nc3ccc(S(=O)(=O)N(C)c4cccc(Cl)c4)cc32)c(C)c1C(=O)N1CCN(C)CC1` (33.3333 µM), the “COL1A1 mRNA fold change” value is 0.254 (active). Then `Cc1ccc(NC(=O)C(C)C)cc1C1CCN(Cc2ccc(Oc3ccc(F)c(F)c3)cc2)CC1` (33.3333 µM), with 0.0966; and `O=S(=O)(NCCNC/C=C/c1ccc(Br)cc1)c1cccc2cnccc12` [H-89, Dihydrochloride] (11.1 µM), with 0.594. As to `CN1CCC(CNc2ccc3ncc(-c4cccc(OC(F)(F)F)c4)n3n2)CC1` (6.66667 µM), the “COL1A1 mRNA fold change” value was 0.552. As to `NC(N)=NC(=O)c1nc(Cl)c(N2CCCCCC2)nc1N` [5-(N,N-hexamethylene)amiloride] (33.3333 µM), the “COL1A1 mRNA fold change” value is 0.0273 (active). Then `CN1CCC(NC(=O)c2cc(-c3c(O)cc(O)cc3Oc3ccc([N+](=O)[O-])cc3)on2)CC1` (33.3333 µM), with 1.15; and `CN1CCCN(C(c2ccccc2)c2ccc(Cl)cc2)CC1` (stereo unspecified) [Homochlorcyclizine dihydrochloride] (33.3333 µM), with 0.0131 (active); and `CN(C)CCCCC(=O)Nc1ccc(NC(=S)NC(=O)c2ccc(C(C)(C)C)cc2)cc1` [Tenovin-6] (33.3333 µM), with 0.00938. Then `CNCc1ccc(-c2[nH]c3cc(F)cc4c3c2CCNC4=O)cc1` (33.3333 µM), with 0.83; and `O=C1NCN(c2ccccc2)C12CCN(CCCC(c1ccc(F)cc1)c1ccc(F)cc1)CC2` [Fluspirilene] (14.0333 µM), with 0.695. The figure for `C[C@@H]1CN(CCCn2c3ccccc3c3ccccc32)C[C@H](C)N1` [Rimcazole dihydrochloride] (33.3333 µM) is 0.14.
